Test results taken from the supplement of paper PMC10849652.
Of roughly 7,900 targets only a part is listed; those with a hit were picked by preference. About 0.6% of all pairs of compound and target were hits.

Assays:
Assay in all cases: log2 fold change, soluble protein after heating vs DMSO (PISA); higher = thermal stabilisation; K562 cells, 10 uM, 30 min; active = over 0.2 and 3.5 SD of the protein, either way, in both replicates (recomputed)
[1] = compound: C1=CC=C(C=C1)[C@H](COC2=CC3=C(C=C2)NC(=O)N3)NC(=O)C4=CC=CN(C4=O)CC5=CC(=C(C=C5)F)F
Summary of the method: (§1)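 For each measurement, 10 μM compound was applied for 30 min to K562 cells at 2×10^6 cells/mL. Aliquots were heated for 3 min across 48°C-58°C, pooled, and extracted in PBS with 0.5% NP-40 at 4°C; the supernatant after 21,000xg for 90 min was soluble protein. This was quantified by TMTpro 16plex LC-MS/MS with channel sums equalised, and thermal stability was reported relative to control samples from duplicates, on a log2 fold-change scale.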

[2] = compound: CC1=C(SC2=C1C(=N[C@H](C3=NN=C(N32)C)CC(=O)N)C4=CC=C(C=C4)Cl)C
Summary of the method: as §1

[3] = compound: CC1=C2C(=CC=C1)N=C(N(C2=O)C3=CC=CC=C3C)CN4C=NC5=C(N=CN=C54)N
Summary of the method: as §1

[4] = compound: Cc1sc2c(c1C)C(c1ccc(Cl)cc1)=N[C@@H](CC(=O)OC(C)(C)C)c1nnc(C)n1-2
Summary of the method: as §1

[5] = compound: c1ccc([C@@H]2C[C@H]2NC2CCNCC2)cc1
Summary of the method: as §1

Measured: log2 fold change

FEN1 (UniProt P39748)
inactive: [1] -0.198 | [2] 0.097 | [3] 0.157 | [4] -0.009 | [5] -0.043

HAUS4 (UniProt Q9H6D7)
inactive: [1] 0.094 | [2] -0.066 | [3] 0.077 | [4] -0.021 | [5] -0.002

HOOK3 (UniProt Q86VS8)
inactive: [1] -0.065 | [2] -0.003 | [3] 0.018 | [4] 0 | [5] 0.024

GABARAPL2 (UniProt P60520)
Sequence of UniProt P60520 (P60520 whole entry, looked up): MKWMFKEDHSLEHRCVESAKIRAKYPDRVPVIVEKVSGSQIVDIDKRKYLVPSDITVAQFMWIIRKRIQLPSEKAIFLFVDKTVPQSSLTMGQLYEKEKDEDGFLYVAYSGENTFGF
inactive: [1] 0.037 | [2] 0.035 | [3] 0.039 | [4] -0.038 | [5] -0.055

GLUL (UniProt P15104)
Sequence of UniProt P15104 (P15104 whole entry, looked up): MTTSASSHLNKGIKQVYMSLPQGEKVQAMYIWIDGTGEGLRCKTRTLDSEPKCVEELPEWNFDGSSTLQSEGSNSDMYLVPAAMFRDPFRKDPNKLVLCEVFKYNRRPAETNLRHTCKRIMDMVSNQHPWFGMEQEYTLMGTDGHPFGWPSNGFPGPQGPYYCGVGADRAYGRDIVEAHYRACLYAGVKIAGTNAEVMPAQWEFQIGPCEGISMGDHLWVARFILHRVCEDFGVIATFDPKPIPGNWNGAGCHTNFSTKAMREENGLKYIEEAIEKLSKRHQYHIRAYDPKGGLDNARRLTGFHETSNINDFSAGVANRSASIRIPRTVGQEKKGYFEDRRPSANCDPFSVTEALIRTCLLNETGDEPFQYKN
inactive: [1] -0.015 | [2] 0.005 | [3] 0 | [4] -0.007 | [5] 0.02

HNRNPH1 (UniProt P31943)
inactive: [1] -0.032 | [2] -0.007 | [3] 0.045 | [4] -0.015 | [5] -0.017

HSPA8 (UniProt E9PK54)
inactive: [1] 0.004 | [2] -0.108 | [3] 0.037 | [4] 0.099 | [5] -0.001

GAPVD1 isoform 6 (UniProt Q14C86)
Sequence of UniProt Q14C86 (Q14C86 whole entry, looked up): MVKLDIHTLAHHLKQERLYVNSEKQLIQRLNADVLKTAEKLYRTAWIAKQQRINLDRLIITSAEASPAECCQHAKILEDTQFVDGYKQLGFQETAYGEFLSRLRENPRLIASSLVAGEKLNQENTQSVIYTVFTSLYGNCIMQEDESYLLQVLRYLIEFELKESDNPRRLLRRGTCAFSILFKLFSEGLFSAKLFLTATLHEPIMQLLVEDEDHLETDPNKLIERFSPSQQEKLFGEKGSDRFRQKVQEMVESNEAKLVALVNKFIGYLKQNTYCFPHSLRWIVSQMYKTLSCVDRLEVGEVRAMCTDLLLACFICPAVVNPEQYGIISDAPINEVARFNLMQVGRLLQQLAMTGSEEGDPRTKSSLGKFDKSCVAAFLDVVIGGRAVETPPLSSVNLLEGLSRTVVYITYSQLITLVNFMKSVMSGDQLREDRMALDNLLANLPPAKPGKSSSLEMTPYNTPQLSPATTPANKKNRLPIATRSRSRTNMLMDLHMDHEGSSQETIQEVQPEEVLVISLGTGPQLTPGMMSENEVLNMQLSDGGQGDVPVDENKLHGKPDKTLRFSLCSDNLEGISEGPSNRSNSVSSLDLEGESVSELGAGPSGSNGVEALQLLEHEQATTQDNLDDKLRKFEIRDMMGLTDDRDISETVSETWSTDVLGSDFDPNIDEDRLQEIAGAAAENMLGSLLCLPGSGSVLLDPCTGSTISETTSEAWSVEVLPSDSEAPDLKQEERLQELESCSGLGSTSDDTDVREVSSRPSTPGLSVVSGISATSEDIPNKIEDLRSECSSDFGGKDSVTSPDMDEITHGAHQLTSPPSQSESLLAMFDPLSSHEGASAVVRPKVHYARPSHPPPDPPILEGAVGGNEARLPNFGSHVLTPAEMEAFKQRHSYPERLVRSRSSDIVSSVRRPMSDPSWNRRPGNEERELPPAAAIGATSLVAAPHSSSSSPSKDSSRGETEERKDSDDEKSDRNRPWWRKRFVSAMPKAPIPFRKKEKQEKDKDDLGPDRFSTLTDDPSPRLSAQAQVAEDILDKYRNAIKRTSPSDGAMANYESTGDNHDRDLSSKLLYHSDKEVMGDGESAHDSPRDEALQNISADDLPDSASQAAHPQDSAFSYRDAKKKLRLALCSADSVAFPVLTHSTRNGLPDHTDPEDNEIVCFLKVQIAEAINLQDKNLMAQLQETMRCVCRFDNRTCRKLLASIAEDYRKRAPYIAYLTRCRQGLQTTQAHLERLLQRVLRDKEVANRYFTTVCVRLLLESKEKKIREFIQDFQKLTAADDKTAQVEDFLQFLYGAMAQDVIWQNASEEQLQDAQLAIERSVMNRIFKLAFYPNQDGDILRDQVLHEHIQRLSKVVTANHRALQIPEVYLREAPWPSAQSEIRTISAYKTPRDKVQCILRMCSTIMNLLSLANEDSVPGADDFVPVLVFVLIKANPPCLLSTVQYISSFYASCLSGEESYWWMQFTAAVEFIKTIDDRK
inactive: [1] -0.09 | [2] 0.008 | [3] 0.097 | [4] 0.012 | [5] -0.018

HDHD2 (UniProt Q9H0R4)
Sequence of UniProt Q9H0R4 (Q9H0R4 whole entry, looked up): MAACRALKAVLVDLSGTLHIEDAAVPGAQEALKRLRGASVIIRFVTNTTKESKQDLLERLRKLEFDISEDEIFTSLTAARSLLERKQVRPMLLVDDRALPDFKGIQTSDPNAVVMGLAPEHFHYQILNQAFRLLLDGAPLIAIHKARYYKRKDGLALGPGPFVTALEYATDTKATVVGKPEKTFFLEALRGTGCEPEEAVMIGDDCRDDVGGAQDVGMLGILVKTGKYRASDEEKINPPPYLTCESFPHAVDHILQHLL
inactive: [1] -0.044 | [2] 0.006 | [3] -0.003 | [4] 0.03 | [5] -0.031

HDAC6 (UniProt Q9UBN7)
inactive: [1] 0.159 | [2] 0.008 | [3] -0.001 | [4] -0.002 | [5] 0.009

GNL1 (UniProt P36915)
Sequence of UniProt P36915 (P36915 whole entry, looked up): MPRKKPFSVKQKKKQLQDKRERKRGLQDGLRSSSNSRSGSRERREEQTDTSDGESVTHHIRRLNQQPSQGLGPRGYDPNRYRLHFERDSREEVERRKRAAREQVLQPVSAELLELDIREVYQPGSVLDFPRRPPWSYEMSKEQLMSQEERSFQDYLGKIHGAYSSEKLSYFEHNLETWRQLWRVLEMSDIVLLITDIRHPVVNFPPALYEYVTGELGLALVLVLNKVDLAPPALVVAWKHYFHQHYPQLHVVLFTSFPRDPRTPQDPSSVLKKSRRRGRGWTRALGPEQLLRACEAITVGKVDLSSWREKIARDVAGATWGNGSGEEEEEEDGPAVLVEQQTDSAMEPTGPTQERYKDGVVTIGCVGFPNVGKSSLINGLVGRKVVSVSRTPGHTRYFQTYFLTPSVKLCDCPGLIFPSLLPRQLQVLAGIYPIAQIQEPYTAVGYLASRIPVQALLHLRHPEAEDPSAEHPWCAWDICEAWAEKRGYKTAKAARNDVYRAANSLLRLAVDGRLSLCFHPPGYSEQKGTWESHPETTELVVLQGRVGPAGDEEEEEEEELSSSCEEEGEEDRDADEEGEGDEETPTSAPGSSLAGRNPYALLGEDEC
inactive: [1] -0.042 | [2] -0.007 | [3] 0.099 | [4] -0.037 | [5] -0.038

GGT7 (UniProt Q9UJ14)
inactive: [1] 0.028 | [2] -0.055 | [3] -0.069 | [4] 0.026 | [5] 0.032

HTATIP2 isoform 3 (UniProt Q9BUP3)
inactive: [1] 0.063 | [2] 0.031 | [3] 0.059 | [4] 0.028 | [5] -0.03

HBA1 (UniProt P69905)
inactive: [1] -0.003 | [2] 0.163 | [3] 0.005 | [4] -0.167 | [5] -0.023

GLYR1 (UniProt Q49A26)
inactive: [1] 0.147 | [2] 0.054 | [3] -0.016 | [4] 0.058 | [5] 0.067

GOLPH3 (UniProt Q9H4A6)
inactive: [1] -0.035 | [2] 0.06 | [3] 0.04 | [4] -0.077 | [5] -0.021

GINS2 (UniProt Q9Y248)
Sequence of UniProt Q9Y248 (Q9Y248 whole entry, looked up): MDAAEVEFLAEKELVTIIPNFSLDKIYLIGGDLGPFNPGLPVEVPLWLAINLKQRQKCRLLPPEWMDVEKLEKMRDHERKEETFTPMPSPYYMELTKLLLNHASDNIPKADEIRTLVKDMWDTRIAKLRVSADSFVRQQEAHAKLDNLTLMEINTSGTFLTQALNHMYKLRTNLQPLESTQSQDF
inactive: [1] -0.011 | [2] 0.102 | [3] 0.115 | [4] -0.033 | [5] -0.026

GCLM (UniProt P48507)
inactive: [1] -0.014 | [2] 0.062 | [3] 0.108 | [4] 0 | [5] -0.053

FNTB (UniProt P49356)
inactive: [1] -0.034 | [2] 0.401 | [3] -0.017 | [4] 0.269 | [5] -0.044

HLTF (UniProt Q14527)
inactive: [1] 0.003 | [2] 0.012 | [3] 0.062 | [4] 0 | [5] -0.001

GIGYF2 (UniProt Q6Y7W6)
inactive: [1] -0.006 | [2] 0.057 | [3] 0.057 | [4] 0.012 | [5] -0.046

GTF2A1 (UniProt P52655)
inactive: [1] 0.04 | [2] -0.021 | [3] -0.01 | [4] -0.004 | [5] -0.006

HADHB (UniProt P55084)
inactive: [1] -0.238 | [2] 0.235 | [3] 0.2 | [4] 0.363 | [5] -0.085

GLIPR2 (UniProt Q9H4G4)
inactive: [1] -0.092 | [2] -0.091 | [3] -0.009 | [4] 0.028 | [5] -0.017

IDH3A (UniProt P50213)
Sequence of UniProt P50213 (P50213 whole entry, looked up): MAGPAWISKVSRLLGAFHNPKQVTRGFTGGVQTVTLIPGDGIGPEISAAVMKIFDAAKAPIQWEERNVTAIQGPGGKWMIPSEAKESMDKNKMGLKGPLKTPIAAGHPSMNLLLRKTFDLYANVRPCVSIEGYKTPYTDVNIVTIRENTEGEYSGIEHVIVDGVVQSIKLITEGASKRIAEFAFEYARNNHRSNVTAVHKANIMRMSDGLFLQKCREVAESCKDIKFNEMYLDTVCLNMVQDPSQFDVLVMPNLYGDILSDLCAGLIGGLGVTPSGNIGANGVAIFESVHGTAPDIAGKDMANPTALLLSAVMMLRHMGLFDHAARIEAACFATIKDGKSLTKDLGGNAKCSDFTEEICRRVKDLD
inactive: [1] -0.029 | [2] 0.018 | [3] 0.026 | [4] -0.025 | [5] -0.005

HSPA8 (UniProt P11142)
inactive: [1] -0.019 | [2] -0.032 | [3] -0.02 | [4] 0.005 | [5] -0.008

FBXO3 (UniProt Q9UK99)
inactive: [1] 0.006 | [2] -0.03 | [3] 0.033 | [4] 0.055 | [5] 0.127

HMGCR isoform 3 (UniProt P04035)
inactive: [1] -0.011 | [2] 0.034 | [3] 0.045 | [4] 0.111 | [5] 0.043

GBE1 (UniProt Q04446)
inactive: [1] -0.116 | [2] 0.01 | [3] -0.009 | [4] 0.03 | [5] 0.008

GLCCI1 (UniProt Q86VQ1)
inactive: [1] -0.088 | [2] -0.041 | [3] 0.137 | [4] 0.013 | [5] -0.075

HAT1 (UniProt O14929)
inactive: [1] 0.009 | [2] -0.005 | [3] 0.007 | [4] -0.101 | [5] -0.05

GMEB2 (UniProt Q9UKD1)
inactive: [1] 0.037 | [2] 0.073 | [3] 0.068 | [4] -0.007 | [5] -0.016

HNRNPC isoform 2 (UniProt P07910)
inactive: [1] 0.102 | [2] -0.441 | [3] -0.171 | [4] 0.07 | [5] 0.139

FAM91A1 (UniProt Q658Y4)
Sequence of UniProt Q658Y4 (Q658Y4 whole entry, looked up): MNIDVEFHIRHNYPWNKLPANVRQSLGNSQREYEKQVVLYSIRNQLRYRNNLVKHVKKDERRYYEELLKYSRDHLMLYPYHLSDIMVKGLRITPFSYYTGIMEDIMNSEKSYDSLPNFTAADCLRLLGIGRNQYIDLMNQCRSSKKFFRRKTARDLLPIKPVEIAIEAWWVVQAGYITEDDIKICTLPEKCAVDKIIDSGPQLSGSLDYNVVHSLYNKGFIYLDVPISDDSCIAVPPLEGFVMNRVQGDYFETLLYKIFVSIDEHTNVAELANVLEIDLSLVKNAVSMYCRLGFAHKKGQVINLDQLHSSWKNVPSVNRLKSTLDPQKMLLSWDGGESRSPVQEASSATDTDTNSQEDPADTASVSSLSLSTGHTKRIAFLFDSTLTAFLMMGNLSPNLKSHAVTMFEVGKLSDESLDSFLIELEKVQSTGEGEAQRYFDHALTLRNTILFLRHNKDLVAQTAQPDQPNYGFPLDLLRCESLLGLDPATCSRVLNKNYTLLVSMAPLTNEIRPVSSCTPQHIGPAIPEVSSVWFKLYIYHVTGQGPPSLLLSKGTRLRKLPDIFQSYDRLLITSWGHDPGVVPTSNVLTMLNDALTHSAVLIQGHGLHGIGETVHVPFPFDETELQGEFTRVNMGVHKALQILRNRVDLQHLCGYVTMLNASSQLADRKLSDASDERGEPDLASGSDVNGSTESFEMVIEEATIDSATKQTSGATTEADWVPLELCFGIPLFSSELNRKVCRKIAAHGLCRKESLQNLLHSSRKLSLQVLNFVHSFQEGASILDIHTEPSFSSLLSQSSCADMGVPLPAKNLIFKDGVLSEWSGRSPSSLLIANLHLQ
inactive: [1] 0 | [2] 0.04 | [3] 0.028 | [4] 0.013 | [5] -0.043

GCDH (UniProt Q92947)
inactive: [1] 0.021 | [2] 0.012 | [3] 0.036 | [4] -0.043 | [5] -0.019

GLRX3 (UniProt O76003)
inactive: [1] 0.04 | [2] 0.072 | [3] 0.072 | [4] -0.033 | [5] -0.018

GID4 (UniProt Q8IVV7)
inactive: [1] -0.012 | [2] -0.021 | [3] 0.138 | [4] 0.048 | [5] 0.009

HRAS (UniProt P01112)
Sequence of UniProt P01112 (P01112 whole entry, looked up): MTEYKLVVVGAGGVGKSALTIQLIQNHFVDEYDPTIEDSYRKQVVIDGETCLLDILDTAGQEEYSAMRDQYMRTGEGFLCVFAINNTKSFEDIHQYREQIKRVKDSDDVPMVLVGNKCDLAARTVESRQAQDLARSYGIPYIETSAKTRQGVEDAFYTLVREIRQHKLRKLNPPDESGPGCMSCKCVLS
inactive: [1] 0.015 | [2] 0.116 | [3] -0.03 | [4] 0.016 | [5] 0.138

HNRNPUL1 (UniProt Q9BUJ2)
inactive: [1] -0.021 | [2] -0.028 | [3] 0.024 | [4] 0.07 | [5] 0.058

GLS (UniProt O94925)
inactive: [1] -0.022 | [2] 0.114 | [3] 0.138 | [4] 0.013 | [5] 0.082

GATA1 (UniProt P15976)
inactive: [1] 0.061 | [2] -0.014 | [3] 0.064 | [4] 0.117 | [5] 0.029

HEXA (UniProt P06865)
Sequence of UniProt P06865 (P06865 whole entry, looked up): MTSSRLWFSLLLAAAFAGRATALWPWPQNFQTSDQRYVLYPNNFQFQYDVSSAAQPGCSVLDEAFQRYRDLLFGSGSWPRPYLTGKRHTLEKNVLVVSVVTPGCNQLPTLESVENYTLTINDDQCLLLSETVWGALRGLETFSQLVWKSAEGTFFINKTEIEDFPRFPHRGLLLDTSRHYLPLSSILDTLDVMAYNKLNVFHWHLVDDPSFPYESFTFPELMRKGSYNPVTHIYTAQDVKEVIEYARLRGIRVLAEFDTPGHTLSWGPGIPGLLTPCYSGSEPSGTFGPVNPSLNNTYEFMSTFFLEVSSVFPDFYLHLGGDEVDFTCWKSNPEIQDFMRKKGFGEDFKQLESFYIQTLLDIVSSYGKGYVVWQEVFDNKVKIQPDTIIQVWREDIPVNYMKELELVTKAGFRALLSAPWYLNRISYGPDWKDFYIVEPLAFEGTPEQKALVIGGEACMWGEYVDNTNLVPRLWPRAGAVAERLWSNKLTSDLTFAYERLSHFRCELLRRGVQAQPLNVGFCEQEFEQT
inactive: [1] 0.042 | [2] -0.004 | [3] 0.052 | [4] -0.018 | [5] 0.024

FMC1 (UniProt Q96HJ9)
inactive: [1] 0.009 | [2] 0.06 | [3] 0.044 | [4] 0 | [5] -0.002

GSTO1 (UniProt P78417)
inactive: [1] -0.024 | [2] 0.028 | [3] -0.002 | [4] -0.013 | [5] 0.007

FUT8 (UniProt Q9BYC5)
inactive: [1] 0 | [2] 0.068 | [3] -0.06 | [4] -0.168 | [5] 0.049

GTF2H3 (UniProt Q13889)
inactive: [1] 0.062 | [2] 0.065 | [3] 0.099 | [4] 0.048 | [5] 0.017

GLUD2 (UniProt P49448)
inactive: [1] 0.026 | [2] 0.061 | [3] -0.029 | [4] 0.047 | [5] -0.005

IFRD1 (UniProt O00458)
inactive: [1] -0.011 | [2] -0.069 | [3] 0.049 | [4] 0.02 | [5] 0.004

ICAM1 (UniProt P05362)
inactive: [1] -0.005 | [2] 0.021 | [3] 0.049 | [4] 0.012 | [5] 0.031

GALNT4 (UniProt Q8N4A0)
inactive: [1] 0.007 | [2] 0.062 | [3] 0.109 | [4] -0.033 | [5] -0.002

GUSB (UniProt P08236)
inactive: [1] 0.019 | [2] -0.057 | [3] -0.048 | [4] 0.039 | [5] 0.053

H3-3A (UniProt P84243)
inactive: [1] -0.004 | [2] 0.053 | [3] 0.154 | [4] -0.058 | [5] -0.102

IFITM3 (UniProt Q01628)
inactive: [1] 0.038 | [2] -0.024 | [3] -0.06 | [4] 0.081 | [5] -0.014
